Test results from the supplement of paper PMC6522484.
± gives the standard deviation of the averaged measurements.

Key:
DLD1 [1] = experiment: cell viability (CellTiter-Glo) relative to plate median (fraction of plate median); higher = more viable cells; conditions: 10 µM, treatment time 24 h
Outline: (§1)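 Each value averages two independent replicates in which the well signal was normalised to the plate median (webcellHTS2, additive, without log transformation). The signal was firefly luciferase or CellTiterGlo luminescence, read on parallel plates with a Tecan F500. The cells were colorectal cancer lines with stable lentiviral TCF/Wnt firefly luciferase reporters in 384-well plates, dosed 24 h after seeding with kinase inhibitor library compounds at a final 10 µM for 24 h.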

HCT116 [2] = experiment: as above; conditions: 10 µM; treatment time 24 h; reporter: TCF4/Wnt
Outline: as §1

SW480 [3] = experiment: as above; conditions: 10 µM; treatment time 24 h; reporter: 7TFP
Outline: as §1

DLD1 [4] = experiment: TCF/Wnt firefly luciferase reporter signal relative to plate median (fraction of plate median); higher = higher Wnt reporter signal; conditions: 10 µM, treatment time 24 h
Outline: as §1

HCT116 [5] = experiment: as above; conditions: 10 µM; treatment time 24 h; reporter: TCF4/Wnt
Outline: as §1

SW480 [6] = experiment: as above; conditions: 10 µM; treatment time 24 h; reporter: 7TFP
Outline: as §1

Row | SMILES | cell viability (DLD1 [1]; reporter: 7TFP) | cell viability (DLD1 [1]; reporter: TCF4/Wnt) | cell viability (HCT116 [2]) | cell viability (SW480 [3]) | TCF/Wnt firefly luciferase reporter signal (DLD1 [4]; reporter: 7TFP) | TCF/Wnt firefly luciferase reporter signal (DLD1 [4]; reporter: TCF4/Wnt) | TCF/Wnt firefly luciferase reporter signal (HCT116 [5]) | TCF/Wnt firefly luciferase reporter signal (SW480 [6])
1 | Cn1cc(-c2ccc3nnc(Sc4ccc5ncccc5c4)n3n2)cn1 | 0.983 ± 0.016 | 0.9215 ± 0.0078 | 1.07 ± 0.05 | 0.862 ± 0.014 | 1.12 ± 0.16 | 1.19 ± 0.042 | 1.41 ± 0.17 | 1.02 ± 0.052
2 | Cn1cc(-c2ccc3ncc(Cc4ccc5ncccc5c4)n3n2)cn1 | 1.045 ± 0.0071 | 1.06 ± 0.094 | 1.15 ± 0.028 | 0.911 ± 0.032 | 0.931 ± 0.021 | 0.769 ± 0.21 | 0.991 ± 0.61 | 0.587 ± 0.28
3 | Cc1[nH]c(/C=C2\C(=O)Nc3ccccc32)c(C)c1CCC(=O)O | 0.941 ± 0.028 | 0.997 ± 0.061 | 1.08 ± 0.13 | 0.96 ± 0.044 | 1.93 ± 0.38 | 1.26 ± 0.41 | 1.4 ± 0.59 | 1.22 ± 0.16
4 | C=CC(=O)Nc1cccc(Sc2nc(Nc3ccc(N4CCN(C)CC4)cc3)ncc2Cl)c1 | 1.1 ± 0.035 | 1.02 ± 0.15 | 1.02 | 1.195 ± 0.0071 | 1.79 ± 0.25 | 1.15 ± 0.22 | 1.64 ± 0.67 | 1.32 ± 0.58
5 | COc1cc2ncnc(Nc3cccc(Br)c3)c2cc1OC | 1.15 ± 0.15 | 1.07 ± 0.064 | 1.06 ± 0.086 | 1.03 ± 0.071 | 0.631 ± 0.37 | 0.58 ± 0.13 | 0.911 ± 0.11 | 0.838 ± 0.09
6 | COc1ccc(S(=O)(=O)N(C(C)=O)c2ccccc2/C=C/c2cc[n+]([O-])cc2)cc1 | 0.982 ± 0.14 | 1.17 ± 0.14 | 0.619 ± 0.28 | 1.14 ± 0.085 | 0.725 ± 0.03 | 1 ± 0.14 | 0.278 ± 0.0071 | 0.7 ± 0.083
7 | CCc1cc2c(cc1N1CCC(N3CCOCC3)CC1)C(C)(C)c1[nH]c3cc(C#N)ccc3c1C2=O | 1.05 ± 0.071 | 0.995 ± 0.064 | 1.18 ± 0.26 | 0.853 ± 0.033 | 1.08 ± 0.078 | 1.05 ± 0.12 | 1.01 ± 0.17 | 0.638 ± 0.31
8 | COc1cc2ncnc(Nc3ccc(O)c(Br)c3)c2cc1OC | 1.04 ± 0.13 | 0.98 ± 0.029 | 1.13 ± 0.28 | 1.01 | 1.11 ± 0.021 | 0.832 ± 0.11 | 1.11 ± 0.17 | 1.17 ± 0.014
9 | CC(C)(C)c1cc(/C=C(\C#N)C(N)=S)cc(C(C)(C)C)c1O [Tyrphostin AG 879 (AG 879)] | 0.851 ± 0.1 | 0.911 ± 0.098 | 0.979 ± 0.1 | 0.844 ± 0.018 | 0.707 ± 0.12 | 1.04 ± 0.042 | 0.791 ± 0.12 | 0.878 ± 0.041
10 | CN(C)Cc1cccc(N/C(=C2\C(=O)Nc3cc(C(N)=O)ccc32)c2ccccc2)c1 | 1.15 ± 0.13 | 1.09 ± 0.057 | 1.09 ± 0.028 | 1.085 ± 0.0071 | 0.977 ± 0.23 | 0.982 ± 0.12 | 1.05 ± 0.095 | 1.14 ± 0.035
11 | c1cncc(CN2CCC(n3ncc4c(N5CCOCC5)nc(-c5ccc6[nH]ccc6c5)nc43)CC2)c1 | 0.992 ± 0.17 | 0.9595 ± 0.005 | 0.858 ± 0.052 | 1.19 ± 0.078 | 0.532 ± 0.025 | 0.607 ± 0.042 | 0.897 ± 0.16 | 1.16 ± 0.014
12 | CCC(=O)N1CCN(c2ccc(-n3c(=O)ccc4cnc5ccc(-c6cnc7ccccc7c6)cc5c43)cc2C(F)(F)F)CC1 [Torin 1] | 0.914 ± 0.16 | 0.97 ± 0.013 | 0.827 ± 0.045 | 1.17 ± 0.11 | 0.252 ± 0.044 | 0.311 ± 0.049 | 0.44 ± 0.096 | 0.66 ± 0.14
13 | O=c1c(O)c(-c2ccc(O)c(O)c2)oc2cc(O)cc(O)c12 [Quercetin (Sophoretin)] | 1.19 ± 0.035 | 1.02 ± 0.046 | 1.23 ± 0.092 | 0.92 ± 0.013 | 1.07 ± 0.014 | 1.04 ± 0.035 | 1.16 ± 0.071 | 0.978 ± 0.073
14 | N#CCNC(=O)c1ccc(-c2ccnc(Nc3ccc(N4CCOCC4)cc3)n2)cc1 | 1.06 ± 0.014 | 1.12 ± 0.021 | 1.25 ± 0.078 | 1.09 ± 0.035 | 1.32 ± 0.26 | 1.16 ± 0.13 | 1.31 ± 0.25 | 0.923 ± 0.34
15 | CN(c1ncccc1CNc1nc(Nc2ccc3c(c2)CC(=O)N3)ncc1C(F)(F)F)S(C)(=O)=O | 0.974 ± 0.19 | 1.06 ± 0.071 | 0.698 ± 0.21 | 1.19 ± 0.11 | 0.732 ± 0.28 | 1.66 ± 0.33 | 0.2 ± 0.037 | 0.9115 ± 0.0064
16 | CO[C@H]1C[C@@H]2CC[C@@H](C)[C@@](O)(O2)C(=O)C(=O)N2CCCC[C@H]2C(=O)O[C@H]([C@H](C)C[C@@H]2CC[C@@H](OC(=O)C(C)(CO)CO)[C@H](OC)C2)CC(=O)[C@H](C)/C=C(\C)[C@@H](O)[C@@H](OC)C(=O)[C@H](C)C[C@H](C)/C=C/C=C/C=C/1C [Temsirolimus (Torisel)] | 1.135 ± 0.0071 | 1.115 ± 0.0071 | 1.125 ± 0.0071 | 0.934 ± 0.0028 | 1.08 ± 0.085 | 0.995 ± 0.078 | 1.165 ± 0.0071 | 0.951 ± 0.11
17 | COc1ccc2c(OCc3nnc4ccc(-c5ccccc5)nn34)ccnc2c1 | 1.17 ± 0.05 | 1.06 ± 0.093 | 1.11 ± 0.05 | 0.909 ± 0.028 | 1.29 ± 0.028 | 1.27 ± 0.028 | 1.26 ± 0.035 | 1.16 ± 0.15
18 | CNC(=O)CN1CCC(Oc2cc3c(Nc4cccc(Cl)c4F)ncnc3cc2OC)CC1 | 1 ± 0.081 | 1.01 ± 0.059 | 1.05 ± 0.028 | 0.893 ± 0.0042 | 0.943 ± 0.19 | 0.862 ± 0.35 | 0.656 ± 0.43 | 0.849 ± 0.07
19 | COc1cc(N2CCC(N3CCN(C)CC3)CC2)ccc1Nc1ncc(Cl)c(Nc2ccccc2S(=O)(=O)C(C)C)n1 | 0.799 ± 0.069 | 0.884 ± 0.0071 | 0.733 ± 0.057 | 0.923 ± 0.054 | 0.909 ± 0.21 | 1.14 ± 0.035 | 1.2 ± 0.12 | 0.767 ± 0.057
20 | Cc1cc(C(C)Nc2ccccc2)c2nc(N3CCOCC3)cc(=O)n2c1 (stereo not drawn) | 0.997 ± 0.13 | 0.909 ± 0.04 | 1.115 ± 0.0071 | 0.909 ± 0.071 | 1.15 ± 0.11 | 1.21 ± 0.05 | 1.15 ± 0.092 | 0.679 ± 0.3
21 | COc1ccc(-c2cc3c(C)nc(N)nc3n([C@H]3CC[C@H](OCCO)CC3)c2=O)cn1 | 0.889 ± 0.028 | 0.944 ± 0.028 | 0.68 ± 0.15 | 1.1 ± 0.099 | 0.348 ± 0.096 | 0.533 ± 0.056 | 0.591 ± 0.039 | 0.725 ± 0.043
